# Assay results as given in PubChem BioAssay.
# Active and inactive are the calls of the source.
# Tests used:
# Albumin (Bos taurus) = Albumin (Bos taurus) (UniProt P02769); experiment: bovine serum albumin binders on microarray, profiling panel, artefact control for SMM control protein annotation, biochemical, small-molecule microarray, Alexa647 label, 635/667 nm fluorescence (AID 1118); conditions: BSA-A647 binding, fluorescence 635 nm, higher = more signal;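 also: score merges 667 nm emission intensity and signal-to-noise per printed compound spot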
# [1] = small-molecule microarray binders of probe aXIP, primary screen, biochemical, NeuroSMM set, 635/667 nm fluorescence (AID 1119); conditions: higher = more signal, called active from +8 up or from −8 down;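 also: probe is the protein aXip251-270 applied at 1 µg/mL to compound-printed slides; binding of probe to printed compounds measured as 667 nm fluorescence plus signal to noise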
# [2] = small-molecule binders of probe aNOTCH3, primary screen, biochemical, small-molecule microarray, 635/667 nm fluorescence (AID 1120); conditions: higher = more signal;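 also: probe is a biotin-tagged antibody raised against NOTCH3 rather than NOTCH3 protein; score merges spot fluorescence near 667 nm with spot signal to noise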
# [3] = small-molecule binders of probe aNOTCH2, primary screen, biochemical, small-molecule microarray, 635/667 nm fluorescence (AID 1121); conditions: higher = more signal;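 also: score merges feature fluorescence read at 667 nm with its signal to noise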
# [4] = target: Carbonic anhydrase 2 (Homo sapiens) (UniProt P00918); experiment: CAII small-molecule binders, profiling panel, biochemical, small-molecule microarray, Alexa647-labelled CAII (AID 1122); conditions: CAII-A647 binding fluorescence, higher = more signal
# [5] = COS7 lysate on small-molecule microarray, probe aHis, 635 nm (AID 1123); conditions: COS7 cell lysate, fluorescence, higher = more signal;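 also: z-score combines 667nm fluorescence intensity with signal-to-noise per printed compound spot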
# [6] = compound binding in COS7 lysate, probe aLAP1, primary screen, cell lysate, small-molecule microarray (AID 1124); conditions: probe aLAP1, fluorescence, higher = more signal;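 also: lysate comes from COS7 cells expressing LAP1 and is applied at 0.3 µg/mL; score merges spot fluorescence near 667 nm with signal-to-noise over triplicate slides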
# Sam68 (KHDRBS1) = experiment: Sam68 small-molecule binders, primary screen, biochemical, small-molecule microarray, 635 nm fluorescence (AID 1125); conditions: small-molecule microarray binding, higher = more signal;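 also: score merges 667 nm channel intensity with signal to noise over triplicate slides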
# [7] = system: Chordin-like protein 2 (CHRDL2); experiment: CHRDL2 small-molecule binders, primary screen, biochemical, small-molecule microarray, 635 nm fluorescence (AID 1126); conditions: small-molecule microarray binding, fluorescence 635 nm; higher = more signal;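 also: printed compound slides probed with Chrdl2 protein at 4 µg/mL for 1 h at 4 C; score merges 667 nm emission intensity with signal to noise over three replicate slides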
# [8] = target: Concanavalin-A (Canavalia ensiformis) (UniProt P02866); experiment: ConA small-molecule binders, primary screen, artefact control for SMM control protein annotation, biochemical, small-molecule microarray, Alexa647 label, 635 nm (AID 1127); conditions: ConA-A647 binding fluorescence, higher = more signal;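 also: z combines 667 nm emission intensity with signal-to-noise across three replicate slides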
# Chain of Concanavalin-A (Canavalia ensiformis) (P02866 whole entry, looked up): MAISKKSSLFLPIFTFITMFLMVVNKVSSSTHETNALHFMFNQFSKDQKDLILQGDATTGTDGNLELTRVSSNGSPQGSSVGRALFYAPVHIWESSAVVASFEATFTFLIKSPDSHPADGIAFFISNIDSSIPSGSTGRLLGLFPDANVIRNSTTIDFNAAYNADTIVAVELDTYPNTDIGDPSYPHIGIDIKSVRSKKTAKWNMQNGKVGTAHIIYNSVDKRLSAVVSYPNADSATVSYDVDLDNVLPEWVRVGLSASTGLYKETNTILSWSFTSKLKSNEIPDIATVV
# Chain of Albumin (Bos taurus) (P02769 whole entry, looked up): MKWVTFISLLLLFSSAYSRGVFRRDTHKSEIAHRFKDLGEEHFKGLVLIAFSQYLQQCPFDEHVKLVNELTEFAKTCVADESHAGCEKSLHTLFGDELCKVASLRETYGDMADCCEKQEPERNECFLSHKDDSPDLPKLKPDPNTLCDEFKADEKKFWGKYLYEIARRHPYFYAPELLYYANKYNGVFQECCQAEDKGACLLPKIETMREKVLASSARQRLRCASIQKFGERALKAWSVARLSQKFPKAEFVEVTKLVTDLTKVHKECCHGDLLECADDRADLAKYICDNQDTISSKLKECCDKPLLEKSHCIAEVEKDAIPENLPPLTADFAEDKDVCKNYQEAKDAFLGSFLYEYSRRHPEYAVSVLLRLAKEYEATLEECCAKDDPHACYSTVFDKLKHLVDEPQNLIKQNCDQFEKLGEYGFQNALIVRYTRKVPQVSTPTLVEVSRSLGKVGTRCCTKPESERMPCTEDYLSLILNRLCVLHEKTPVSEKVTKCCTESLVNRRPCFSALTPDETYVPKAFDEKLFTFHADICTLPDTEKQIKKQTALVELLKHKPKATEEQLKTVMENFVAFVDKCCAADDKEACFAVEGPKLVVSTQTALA
Structure (SMILES),composite z-score (Albumin (Bos taurus)),composite Z-score [1],composite z-score [2],composite z-score [3],composite z-score [4],composite z-score [5],composite z-score [6],composite z-score (Sam68 (KHDRBS1)),composite z-score [7],composite z-score [8]
C#CCN(Cc1ccccc1Br)C(/C=C/c1ccccc1)CO (stereo not given),-0.406,-0.177 (inactive),-0.212,-0.18,-0.22,-0.163,-0.146,-0.271,0.188,-1.25
O=C1c2ccccc2[C@@]2(Cc3ccccc3N(CC(F)(F)F)C2=O)[C@H](c2ccc(CO)cc2)N1Cc1ccccc1Cl,-0.465,0.142 (inactive),-0.191,-0.228,-0.227,-0.0414,-0.153,0.428,0.929,0.409
C=C(CCCC)/C(=C/C[C@@H](OC(C)=O)c1ccccc1OCCO)c1cnc2ccccc2c1,0.263,0.523 (inactive),0.033,-0.0209,0.684,0.206,0.719,0.97,0.333,0.535
COc1ccc(CCN2C(=O)[C@@]3(c4ccc([N+](=O)[O-])cc4)CC(=O)N(C4CCCCC4)[C@@H]3c3ccc(CO)cc32)cc1,-1.26,0.469 (inactive),-0.0598,-0.101,0.257,0.622,0.347,0.38,0.693,0.587
COc1ccc(C#Cc2ccc3c(c2)[C@]2(C(=O)N3)[C@H](c3ccccc3OCCO)N3[C@H](c4ccccc4)[C@H](c4ccccc4)OC(=O)[C@H]3[C@@H]2C(=O)O)cc1,0.702,-0.274 (inactive),0.671,0.114,0.473,2.27,0.649,1.3,-0.0011,1.15
O=C1OCCC/C=C\[C@H]2OC34C=CCN(Cn5nnc6ccccc65)C(=O)[C@H]3N(CCCCCCO)C(=O)[C@@H]4C12 (stereo not given in full),-0.265,0.236 (inactive),-0.262,-0.101,0.652,2.13,-0.368,0.839,-1.25,-0.472
C=CCN1C(=O)[C@]2(O[C@H](CCO)[C@@H]([Si](C)(C)c3ccc(OC)cc3)[C@@H]2C)c2cc(N3CCCCC3=O)ccc21,0.694,0.801 (inactive),0.135,-0.106,0.163,1.86,0.279,1.28,0.122,0.877
COC(=O)C=C(CC(O)c1cccc(Cl)c1)OC (stereo not given),1.04,1.22 (inactive),0.936,0.436,0.811,0.461,1.02,0.0579,0.091,-0.115
O=C1O[C@@H](c2ccccc2)[C@@H](c2ccccc2)N2[C@@H](c3ccccc3OCCO)[C@]3(C(=O)Nc4ccc(C#CC5=CCCCC5)cc43)[C@@H](C(=O)Nc3nc4ccccc4s3)[C@H]12,0.778,0.243 (inactive),0.0715,-0.0583,0.272,1.39,0.399,1.3,0.309,1.06
COc1ccc(C(=O)O[C@H]2CC[C@]3(C)C4=C(CCC3C2(C)C)[C@]2(C)CC[C@H]([C@H](C)CCCC(C)C)[C@@]2(C)CC4)cc1 (stereo not given in full),0.12,-0.482 (inactive),0.236,-0.149,-0.008,0.688,0.064,0.154,0.575,0.447
CCCCC=C[C@@H](NC(=O)Oc1cccc(C(F)(F)F)c1)c1ccccc1,1.02,0.505 (inactive),0.888,0.39,0.755,0.183,-0.403,1.27,-0.0519,1.13
CCOc1cc(C(O)C2C=CC3C(=O)N(c4ccccc4)C(=O)C3N2Nc2ccccc2)ccc1O (stereo not given),0.0944,-0.224 (inactive),-0.0647,-0.164,0.617,1.31,0.791,0.381,-0.988,0.403
COCCOC(=O)N1C(=O)[C@@]2(c3cc(C#CCCO)ccc31)[C@H](C(=O)N1CCc3cc(OC)c(OC)cc3C1)[C@H]1C(=O)O[C@H](c3ccccc3)[C@H](c3ccccc3)N1[C@@H]2c1ccc(O)cc1,-0.335,0.566 (inactive),0.0893,-0.0846,0.471,2.33,0.255,1.29,0.425,1.04
CCCCCCC#C[Si](O[C@H](c1ccccc1)c1cn([C@H](CO)Cc2ccccc2)nn1)(C(C)C)C(C)C,-0.188,-0.377 (inactive),-0.158,-0.14,0.855,1,0.256,0.729,-0.346,-0.0362
COc1cc2c(cc1OC)CN(C(=O)[C@@H]1[C@H]3C(=O)O[C@H](c4ccccc4)[C@H](c4ccccc4)N3[C@H](c3ccc(O)cc3)[C@@]13C(=O)Nc1ccc(C#CC4(O)CCCCCC4)cc13)CC2,-0.0111,0.841 (inactive),-0.191,0.0834,0.551,2.01,0.548,1.29,1.03,1.16
O=C1OCCC=C[C@H]2OC34C=CCN(CCN5CCOCC5)C(=O)[C@H]3N(CCCCCCO)C(=O)[C@@H]4C12 (stereo not given in full),-0.274,1 (inactive),-0.274,-0.167,0.844,0.1,0.133,-0.614,-0.592,0.0309
COc1ccc(C(=O)Nc2ccc(CN3C(=O)[C@@]4(O[C@@H](CCn5cc([C@H](O)c6ccccc6)nn5)[C@H]([Si](C)(C)c5ccc(OC)cc5)[C@H]4C)c4ccccc43)cc2)cc1,0.0961,0.611 (inactive),-0.0377,-0.124,0.563,1.39,0.0085,0.876,-0.238,0.399
O=C(c1ccccc1)N1Cc2ccccc2[C@@H]2OC(c3ccc(OCCCO)cc3)=N[C@]2(Cc2ccccc2)C1=O,0.383,0.07 (inactive),0.225,-0.18,0.554,1.38,0.482,1.31,0.061,1.13
O=C(C1N=C(c2ccc(OCCCO)cc2)N(c2ccccc2)O1)N1CCOCC1 (stereo not given),0.709,0.0285 (inactive),0.237,-0.0843,0.557,1.54,0.255,1.32,-0.114,0.488
CN(C)C(=O)[C@]1(Cc2ccccc2N=[N+]=[N-])N=C(c2ccc(OCCCO)cc2)O[C@@H]1c1ccccc1,0.724,-0.316 (inactive),0.0522,-0.0013,0.623,2.22,0.644,1.31,0.0709,1.13
COC(=O)[C@@]1(Cc2ccccc2)[C@H]2c3cc(C(=O)N4CCCC4)n(CC4CC4)c3C[C@H]2CN1C(=O)c1ccccc1,0.946,1.02 (inactive),1.13,0.389,0.641,2.89,0.114,1.3,-0.311,0.818
CC(C)(C)C(=O)N[C@@H](c1ccc(Cl)cc1)[C@]1(C)C[C@H]1C1CCCCC1,0.886,-0.149 (inactive),0.449,0.347,0.505,2.12,0.968,1.29,-0.319,1.19
CN(C)C(=O)[C@@]1(Cc2ccccc2CN=[N+]=[N-])N=C(c2ccc(OCCCO)cc2)O[C@H]1c1ccccc1,0.722,-0.797 (inactive),0.103,0.112,0.277,2.69,0.624,1.28,-0.285,0.749
COc1ccc(C(O)C2C=CC3C(=O)N(c4ccccc4)C(=O)C3N2Nc2ccccc2F)cc1OCc1ccccc1 (stereo not given),1.01,1.22 (inactive),0.837,0.114,0.51,2.04,-0.0892,1.31,-0.175,1.13
CC[C@@H]1C=C(C(=O)O)[C@H](c2ccco2)N1S(=O)(=O)c1ccc(C)cc1,-0.179,0.33 (inactive),-0.128,-0.108,0.689,0.059,0.591,0.125,0.209,-1.29
COCCOC(=O)N1C(=O)[C@@]2(c3cc(C#CC4=CCCCC4)ccc31)[C@H](C(=O)Nc1nc3ccccc3s1)[C@H]1C(=O)O[C@H](c3ccccc3)[C@H](c3ccccc3)N1[C@@H]2c1ccccc1OCCO,0.657,-0.478 (inactive),0.757,0.248,0.188,1.1,-0.123,1.13,0.367,1.14
C=CCOC(=O)[C@H]1[C@@H]2C(=O)O[C@@H](c3ccccc3)[C@@H](c3ccccc3)N2[C@@H](c2ccc(OCCOC(=O)[C@@H]3C[C@@H]4C(=O)N5CCC[C@H]5C(=O)N4[C@@H]3c3cccc(OCCO)c3)cc2)[C@]12C(=O)Nc1ccccc12,-0.292,0.594 (inactive),0.336,0.0087,0.192,1.73,0.383,1.29,0.902,1.17
CC(C)C(CO)N1C(=O)[C@@H]2[C@H]3C(=O)OCC=C[C@H]3OC23C=CCN(C(C)C)C(=O)[C@@H]13 (stereo not given in full),-0.457,0.12 (inactive),-0.149,-0.14,-0.0147,-0.312,-0.313,0.239,0.292,-0.529
